This is part of a sample that, as a whole, favours compounds with a hit. Of some 83,000 tested, about 20% had one in any assay.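 Results are percent growth after 48 hours of single-concentration exposure. 100 means growth as in untreated cells, lower positive values show inhibition; negative values down to -100 show cell death.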 Active and inactive are the calls of the source. How the source made its calls: active means growth percent below 10; inactive means the rest.
Key:
Test in all cases: NCI-60 one-dose screen, 48 h (100 = growth as untreated, 0 = no growth, -100 = all killed)
Settings in all cases: 10 µM unless noted
[1] = system: NCI-H23 lung
[2] = system: NCI-H322M lung
[3] = system: HOP-62 NSCLC
[4] = system: NCI-H460 lung
[5] = system: HOP-92 NSCLC
[6] = system: NCI-H522 lung
[7] = system: A549/ATCC NSCLC
[8] = system: 786-0 renal
[9] = system: COLO 205 colon
[10] = system: DU-145 prostate
[11] = system: K-562 leukemia
[12] = system: MALME-3M melanoma
[13] = system: MDA-MB-231 breast
[14] = system: RXF 393 renal
[15] = system: SF-268 CNS
[16] = system: SF-295 CNS
[17] = system: SF-539 CNS
[18] = system: UACC-257 melanoma
[19] = system: M14 melanoma
[20] = system: HCT-15 colon

Measured: growth

O=C(COc1cc(O)c2c(=O)cc(-c3ccccc3)oc2c1)Nc1ccccc1C(F)(F)F
inactive: [1] 46.1% | [2] 62.2% | [3] 16.2% | [5] 51.6% | [6] 46.6% | [9] 60.1% | [10] 52.7% | [11] 49.2% | [12] 54.3% | [14] 63.4% | [15] 63.5% | [16] 34.6% | [17] 35.2% | [18] 73.4% | [19] 70.6% | [20] 53.4%
active: [4] -42.5% | [7] 0.206% | [8] 7.11% | [13] 9.62%

COc1ccccc1CNC(=O)C1c2ccccc2C(=O)N(CC(C)C)C1c1cccs1 (stereo not given)
active: [14] -2.16% | [16] -33.5%
inactive: [1] 76.6% | [2] 69.8% | [3] 62.6% | [4] 55.6% | [5] 76% | [6] 41% | [7] 60.7% | [8] 75.1% | [9] 46.1% | [10] 71.2% | [11] 16.4% | [12] 46.4% | [13] 19.6% | [15] 65.7% | [17] 63.4% | [18] 96.2% | [19] 61.6% | [20] 30.8%

O=C1/C(=C/c2cccc(O)c2)COc2ccc(O)cc21
active: [11] 7.52%
inactive: [1] 86.5% | [2] 98.2% | [3] 103% | [4] 76.3% | [5] 104% | [6] 36.6% | [7] 103% | [8] 82.1% | [9] 102% | [10] 80.5% | [12] 78.6% | [13] 103% | [14] 115% | [15] 90.3% | [16] 105% | [17] 92.3% | [18] 93.3% | [19] 85.3% | [20] 10.6%

c1ccc2c(c1)oc1cc3sccc3nc12
inactive: [1] 101% | [2] 99.2% | [3] 89.5% | [4] 104% | [5] 95.1% | [6] 93% | [7] 102% | [8] 96.1% | [9] 109% | [10] 114% | [11] 98.1% | [12] 102% | [13] 101% | [14] 109% | [15] 97.5% | [16] 108% | [17] 98.8% | [18] 104% | [19] 94.7% | [20] 99.5%

COc1ccc(Cn2c(Br)c3c(c2-c2cc(OC)c(OC)c(OC)c2)CCc2sc(NC(C)=O)nc2-3)cc1
inactive: [1] 66.1% | [2] 63% | [3] 60.3% | [4] 31.2% | [5] 65.5% | [6] 13.4% | [7] 52.8% | [8] 54.1% | [9] 20.8% | [10] 66.7% | [11] 15.4% | [13] 62.6% | [14] 32.3% | [15] 37.1% | [17] 23.1% | [18] 48% | [19] 47.9% | [20] 51.9%
active: [12] -6.05% | [16] 3.53%

COc1ccc(CN2CCCC(C(=O)c3ccc(C(F)(F)F)cc3)C2)c(O)c1 (stereo not given)
active: [4] 7.11% | [6] -36.6% | [9] -23.1% | [11] 7.39% | [13] 7.33% | [16] -20.8%
inactive: [1] 37.3% | [2] 80.6% | [3] 37.5% | [5] 36.5% | [7] 32.3% | [8] 41.5% | [10] 50.6% | [12] 12.7% | [14] 20.4% | [15] 30.5% | [17] 14.8% | [18] 40.1% | [19] 18.9% | [20] 25.7%

COc1nccc2cc3c(=O)n4c(cc5ccccc54)c(=O)n3c12
inactive: [1] 89.8% | [2] 86.3% | [3] 82.3% | [4] 103% | [5] 118% | [6] 93.7% | [7] 104% | [8] 102% | [9] 102% | [10] 111% | [11] 91.9% | [12] 85.7% | [13] 90.3% | [14] 112% | [15] 101% | [16] 106% | [17] 104% | [18] 114% | [19] 97.2% | [20] 91.4%

O=c1oc2ccc(-c3ccc(F)cc3F)cc2c(=O)n1-c1cccc(C(F)(F)F)c1
active: [1] 1.75% | [2] 4.41% | [3] 3.5% | [4] 4.14% | [5] -26.6% | [6] -10.7% | [7] 7.26% | [8] 0.874% | [12] -24% | [13] -16% | [14] -8.07% | [16] -0.824% | [17] 9.91% | [18] -14.2%
inactive: [9] 17.9% | [10] 20.1% | [11] 10.9% | [15] 12.7% | [19] 18.3% | [20] 13%

CS(=O)(=O)Nc1ccc(C(=O)NC(C(=O)NO)c2ccc(-c3cccc(F)c3)cc2)cc1 (stereo not given)
active: [5] -8.77%
inactive: [1] 45.6% | [2] 53.5% | [3] 99.1% | [4] 89.7% | [6] 30% | [7] 103% | [8] 72.8% | [9] 109% | [10] 83.5% | [11] 90% | [12] 92% | [13] 42.1% | [14] 106% | [15] 47.3% | [16] 93.7% | [17] 92.6% | [18] 101% | [19] 85.3% | [20] 91.5%

O=C(CN1C=NC2C(N3CCOCC3)=NC=NC21)c1cccc2ccccc12 (stereo not given)
inactive: [1] 103% | [2] 98.8% | [3] 99.2% | [4] 103% | [5] 90.2% | [6] 90.2% | [7] 90.1% | [8] 101% | [9] 119% | [10] 105% | [11] 107% | [12] 114% | [13] 88.1% | [14] 100% | [15] 84.7% | [16] 102% | [17] 98.9% | [18] 101% | [19] 105% | [20] 95.8%

Reference: PubChem BioAssay (NCI)
